Compounds without any hit were thinned out: in the full panel of roughly 83,000, 20% have a hit.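 Negative percent growth values reflect cell death: -40 means 40% of the cells present at the start died, and -100 means all died.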 Activity calls are given as the source filed them. How the source made its calls: active means growth percent below 10; inactive means the rest.

Our source for the growth values is PubChem BioAssay (NCI).

The assay has as its system HL-60(TB) leukemia. The assay can be described thus: NCI-60 one-dose screen, 48 h (100 = growth as untreated, 0 = no growth, -100 = all killed). The note with it: 10 µM unless noted.
With `N#Cc1c(-c2cccc3ccccc23)cc(-c2cccc(OCC(=O)O)c2)[nH]c1=O`, the growth was 82.2% (inactive). With `COc1ccc(N=Nc2c(N)nn3c(N)c(C#N)c(-c4ccc(C)cc4)nc23)cc1` the figure was 52.1% (inactive). For the molecule `O=C(c1ccccc1)C(c1c[nH]c2ccccc12)c1c[nH]c2ccccc12`, the growth is 53.8% (inactive).

Consider `CN1CCN(c2ccc(C(=O)/C=C/c3cc(Br)ccc3F)cc2)CC1`, for which the growth is -22.1% (active). Next, `Clc1ccc(/C=N/Nc2ncnc3sc4c(c23)CCN(Cc2ccccc2)C4)cc1`: -8.28% (active); `Cc1ccc(-c2ccc(SCC(=O)Nc3ccc(S(N)(=O)=O)cc3Br)nn2)cc1`: 100% (inactive); `O=C(c1ccc(O)cc1)C1[C@H](c2ccccc2Br)[C@@H](c2ccccc2)NC12C(=O)Nc1ccccc12` (stereo not given in full): 19.8% (inactive). With `COc1cccc2nc(Nc3cccc(NC(=O)c4ccc(CN5CCN(C)CC5)c(C(F)(F)F)c4)c3)ccc12`, the growth is -53.1% (active). On to `COc1ccc(-c2cc(-c3cc(OC)c(OC)c(OC)c3)[nH]c(=O)c2C#N)cc1`, for which the growth is 102% (inactive). As to `Cc1ccc(C2CC(c3ccc(NC(=O)Nc4ccccc4)cc3)=NN2c2ccc(S(N)(=O)=O)cc2)cc1` (stereo not given), the growth is -42.5% (active). Regarding `CC1=C(C)C(=O)C(NCCN2CCOCC2)=C(Br)C1=O`, the growth was -24.9% (active). As for `COc1cc(-c2nc3ccc(C)cc3[nH]2)ccc1OCc1nnc(-c2ccccc2Br)o1`, the growth is 69.5% (inactive).

As to `COc1ccc(NC(=O)CSc2nnc(-c3ccc(-c4nc5ccc(Cl)cc5[nH]4)cc3)o2)cc1`, the growth is 61.5% (inactive).

With `Cc1ccc(-c2cc(-c3ccccc3)[nH]c(=O)c2C#N)cc1`, the growth was 86.9% (inactive).

As for `C=CCn1c(O)c(N=Nc2nc(-c3cc4ccccc4oc3=O)cs2)c2ccccc21`, the growth was 111% (inactive). With `COc1ccc(-c2nc3ccc(C(=O)NN4C(=O)c5ccc([N+](=O)[O-])cc5C4=O)cc3[nH]2)cc1` the figure was 104% (inactive). Regarding `Cc1ccc(-c2cc(C(=O)N=Nc3c(O)[nH]c4ccccc34)c3ccccc3n2)cc1`, the growth was 28.2% (inactive).

For `CC(=O)OC[C@@]1(C)C2CC[C@]3(C)C(CC=C4C5CC(C)(C)CC[C@]5(C(=O)Nc5ccc(C)cc5)CC[C@]43C)[C@@]2(C)C[C@@H](OC(C)=O)[C@@H]1OC(C)=O` (stereo not given in full), the growth is 31.6% (inactive). Regarding `O=C(Cc1c(-c2ccccc2[N+](=O)[O-])n(-c2ncnc3c2c(-c2ccccc2)c(-c2ccccc2)n3Cc2ccccc2)[nH]c1=O)c1ccc(Cl)c(Cl)c1`, the growth is 1.19% (active).

Consider `CC(=O)Nc1cccc(Nc2nc(NCc3ccccc3)c3ccccc3n2)c1`, for which the growth was -64% (active).

With `NS(=O)(=O)c1ccc(N2N=C(c3ccc(NC(=O)Nc4ccccc4)cc3)CC2c2ccc(Br)cc2)cc1` (stereo not given), the growth is -4.8% (active). On to `C#CCOc1ccc(/C=N/Nc2nc(-c3ccc(F)cc3)cs2)cc1OC`, for which the growth is 25.2% (inactive).

Regarding `Cc1ccc(C(=O)NN2C(=O)/C(=C/C=C/c3ccc([N+](=O)[O-])o3)SC2=S)cc1`, the growth was 2.23% (active). In the case of `C=CC(=O)Nc1ccc(C(=O)/C=C/c2ccc(N(C)C)cc2)c(O)c1`, the growth is 1.03% (active). Consider `O=C1NC(=NC23CC4CC(CC(C4)C2)C3)N/C1=C\c1ccc2ncoc2c1`, for which the growth was -8.15% (active). Take `CCN1CCN(Cc2ccc(C(=O)Nc3cccc(-c4cn(-c5ccc6oc(=O)ccc6c5)nn4)c3)cc2C(F)(F)F)CC1`: the growth is 27.7% (inactive). As to `COc1ccc2c(c1)C(Sc1ccc(F)cc1)c1c(nc(N)c(C#N)c1N)O2` (stereo not given), the growth was 84.9% (inactive). Consider `CC1=C(C(=O)c2ccccc2)C(c2ccc(-n3cncn3)cc2)n2c(nc3ccccc32)N1` (stereo not given), for which the growth is 86.9% (inactive). Next, `Cc1cc(C2(c3cc(C)c(OCC(O)CNc4c(C)n(C)n(-c5ccccc5)c4=O)cc3C(C)C)OC(=O)c3ccccc32)c(C(C)C)cc1OCC(O)CNc1c(C)n(C)n(-c2ccccc2)c1=O` (stereo not given): 0.434% (active); `O=C1CCC(N2Cc3cc(NC(=O)COc4ccccc4)ccc3C2=O)C(=O)N1` (stereo not given): 6.3% (active); `COc1cc2c(c(OC)c1OC)C(=O)CC(c1cccc(NC(=O)c3cc(NC(=O)[C@H](C)N)ccc3Cl)c1)O2` (stereo not given in full): 2.28% (active).

On to `Cn1cc(-c2cc3nc(-c4c[nH]c5ccccc45)cc(N)n3n2)c2ccccc21`, for which the growth is -41.2% (active). On to `CCN1C(=O)N(CC)C2NNC(Sc3c(C(=O)O)c4ccccc4n(CCC(C)C)c3=O)=NC21` (stereo not given), for which the growth was -48.1% (active). With `Cc1cc(C(F)(F)F)ccc1C(=O)Nc1sc2c(c1C#N)CCC(=O)C2`, the growth was -14.5% (active).

Turning to `COC[C@@H](CC(C)C)N=C1NC(=O)/C(=C/c2ccc3ncsc3c2)N1`, the growth was 1.21% (active). As to `O=c1onc(-c2cc3ccccc3nc2Cl)n1-c1cccc2ccccc12`, the growth is 33.5% (inactive).

`CCN(CC)c1ccnc(CNCCSC(c2ccccc2)(c2ccccc2)c2ccc(OC)cc2)c1`: the growth was -34.3% (active). `COc1ccc(C(=O)/C=C/c2cc(C(F)(F)F)cc(C(F)(F)F)c2)cc1S(N)(=O)=O`: the growth is 2.43% (active). For the molecule `C=C1CCC2C3(C)COC(c4ccco4)OC3CCC2(C)C1CC(Sc1ccccc1)C1=CCOC1=O` (stereo not given), the growth is -21.6% (active). `O=C(Cn1nc(-c2ccccc2)ccc1=O)N/N=C/c1ccc(N2CCOCC2)cc1`: the growth is 96.3% (inactive).
